Only some compounds are listed: those with a hit (about 14% of all), similar ones and a draw of the others.
NS1 function inh = inhibitors of influenza NS1 protein function; Potency, µM (top dose mostly 46.1 µM); 270,000 tested, 0.4% active; AID 2326; calls by dose curve; note: actives are rising curves; nearly all actives have a fitted effect of over 50% in size
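Compounds were scored for reversing the slow growth caused by influenza A NS1 in S. cerevisiae, measured by optical density at 600 nm. Assay medium contained 2% galactose at pH 6.0; NS1-free yeast of the same strain were the positive control.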
Shiga toxin inh = blocks Shiga toxin action in Vero cells; Vero cells, Shiga toxin protein synthesis inhibition reporter; inhibition, % at 38.7 µM; 290,000 tested, 9.2% active; AID 2315; in the data active = inhibition mostly above about 28%, no sharp cut-off; inactive = mostly below about 43%
LmPK inh = blocks Leishmania mexicana pyruvate kinase activity | purified LmPK, Kinase-Glo ATP luminescence, 1 h | Potency, µM (top dose mostly 57.5 µM), usual class: inhibitors | 290,000 tested, 0.37% active | AID 1721
Target sequence (Q27686 whole entry, looked up): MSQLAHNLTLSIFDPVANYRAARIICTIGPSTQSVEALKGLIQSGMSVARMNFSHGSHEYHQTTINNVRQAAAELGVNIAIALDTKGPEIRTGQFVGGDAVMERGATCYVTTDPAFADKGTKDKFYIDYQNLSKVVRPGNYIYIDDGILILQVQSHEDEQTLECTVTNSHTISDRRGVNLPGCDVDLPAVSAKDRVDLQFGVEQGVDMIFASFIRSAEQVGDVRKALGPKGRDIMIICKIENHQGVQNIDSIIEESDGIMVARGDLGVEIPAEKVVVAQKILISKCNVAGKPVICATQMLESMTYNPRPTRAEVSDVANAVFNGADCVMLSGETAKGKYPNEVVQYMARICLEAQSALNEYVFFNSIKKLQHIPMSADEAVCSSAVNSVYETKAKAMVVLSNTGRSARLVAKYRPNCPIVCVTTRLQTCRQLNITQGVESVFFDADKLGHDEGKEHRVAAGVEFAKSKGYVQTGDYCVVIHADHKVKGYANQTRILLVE
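ATP generated from ADP (0.1 mM) and PEP (0.5 mM) by 0.1 nM LmPK over 1 h at room temperature (pH 7.2 imidazole buffer) was detected by coupled luciferase luminescence. Values were normalized to uninhibited and no-enzyme wells.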
Giardia FBPA inh-1 = inhibitors of Giardia lamblia fructose-1,6-bisphosphate aldolase; AID 2451; purified Giardia FBPA; Potency, µM (doses to about 59.6 µM), usual class: inhibitors; A8B2U2; 290,000 tested, 0.71% active; note: nearly all actives have a fitted effect of over 55% in size
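40 nM FBPA preincubated 10 min at RT with compound (up to 57.5 uM final), then substrate plus GAPDH/TPI/NAD/arsenate coupling and diaphorase/resazurin added. Fluorescence read after 20 min at RT, 525/598 nm.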
CHX counter = affects cycloheximide protein synthesis inhibition readout, counter-screen; cell reporter, cycloheximide protein synthesis inhibition counterscreen; max response, %; 300,000 tested, 12% active; AID 2314; in the data active = max response mostly above about 13%, no sharp cut-off; inactive = mostly below about 14%; note: read at 38.3 µM for the half of the compounds with a filed dose
Giardia growth = blocks growth of Giardia lamblia trophozoites. Giardia lamblia trophozoite growth inhibition. shares compounds with Giardia FBPA inh-1. AID 2785. 1,500 tested, 5% active. Potency, µM (highest dose often 57.5 µM), hits mostly inhibitors;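 note: trophozoites exposed to compound for 48 h at 37 °C; nearly all actives have a fitted effect of over 70% in size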
Mammal cell tox = toxic to mammalian cells in Giardia aldolase counter-screen; 1,500 tested, 4% active; mammalian cell viability counter-screen, qHTS; Potency, µM (doses to about 57.5 µM), usual class: inhibitors; AID 2786; shares compounds with Giardia FBPA inh-1;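 note: Chinese hamster ovary cells used as mammalian cytotoxicity surrogate; viability measured as cellular ATP by luminescence; compound exposure lasted 48 h before reading; nearly all actives have a fitted effect of over 60% in size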
Giardia FBPA inh-2 = confirmation of Giardia fructose-bisphosphate aldolase inhibitors; Potency, µM (series often up to 57.5 µM), actives largely listed as inhibitors; 1,500 tested, 5% active; AID 2787; shares compounds with Giardia FBPA inh-1; purified Giardia aldolase enzyme activity, qHTS; note: nearly all actives have a fitted effect of over 45% in size
Rabbit aldolase = rabbit FBP aldolase inhibition by Giardia aldolase hits | shares compounds with Giardia FBPA inh-1 | Rabbit muscle FBPA enzyme inhibition, selectivity counter-screen | Potency, µM (doses to about 57.5 µM), usual class: inhibitors | 1,500 tested, 4% active; note: nearly all actives have a fitted effect of over 60% in size
GAPDH counter = counter-screen for Giardia aldolase inhibitors: GAPDH coupling enzyme; 1,500 tested, 6% active; GAPDH coupling enzyme counterscreen, biochemical, qHTS; Potency, µM (top dose mostly 57.5 µM), actives largely listed as inhibitors; shares compounds with Giardia FBPA inh-1; note: nearly all actives have a fitted effect of over 55% in size
Each line names hits and unclear results; the compound was inactive in the other large screens (follow-up assays come after a bar, where shown); [ ] = remark or other dose. Unless noted, calls come from the whole dose curve; as a rule, active = well fitted curve in the direction sought with a large enough effect; inconclusive = small, poorly fitted or top-dose-only effect, or another doubt; inactive = no such curve, though single readings can be large; an effect the other way counts as inactive or inconclusive.

Cc1cn(C2OC(COC(=O)c3ccccc3)C(OC(=O)c3ccccc3)C2OC(=O)c2ccccc2)c(=O)[nH]c1=O (centres undefined)	NS1 function inh inconclusive
c1ccc2cc(NCNc3ccc4ccccc4c3)ccc2c1	none (no result: Shiga toxin inh, LmPK inh, Giardia FBPA inh-1, CHX counter)
Cc1cc(Cl)ccc1N=c1ssnc1Cl	Giardia FBPA inh-1 16µM | Giardia growth inactive | Mammal cell tox inactive | Giardia FBPA inh-2 inactive | Rabbit aldolase inactive | GAPDH counter inactive
Cc1cc(C)n(CC(=O)NC2C(=O)N3C(C(=O)O)=C(CSc4nnc(C)s4)CSC23)n1 (centres undefined)	Giardia FBPA inh-1 12.6µM (no result: NS1 function inh) | Giardia growth inactive | Mammal cell tox inactive | Giardia FBPA inh-2 inactive | Rabbit aldolase inactive | GAPDH counter inactive
O=C1CN(Cc2cc(=O)oc3cc4c(cc23)CCC4)CCN1	none (no result: NS1 function inh)
CCN(CC)CCCC(C)n1c(-c2ccccc2)nc2c(N(CCOC)CCOC)nc(C)nc21 (centres undefined)	none (no result: NS1 function inh, Shiga toxin inh, LmPK inh, CHX counter)
CCN1CCN(C(=S)c2ccc(O)cc2)CC1	Giardia FBPA inh-1 8.89µM | Giardia growth inactive | Mammal cell tox inactive | Giardia FBPA inh-2 inactive | Rabbit aldolase inactive | GAPDH counter inactive
Cc1ccc(C)c(-c2csc(Nc3ncccn3)n2)c1	none
COc1ccc(NC(=O)Nc2ccc(N3CCOCC3)c3nonc23)c(OC)c1	Giardia FBPA inh-1 5µM (no result: NS1 function inh) | Giardia growth inconclusive | Mammal cell tox inactive | Giardia FBPA inh-2 inactive | Rabbit aldolase inactive | GAPDH counter inactive
Cc1cc(OCC(=O)Nc2ccncc2)c(C)cc1Br	none
CN(CC(=O)Nc1ccccc1Br)Cc1nc2ccccc2c(=O)[nH]1	Giardia FBPA inh-1 20µM | Giardia growth inactive[10.4 µM] | Mammal cell tox inactive | Giardia FBPA inh-2 inactive | Rabbit aldolase inactive | GAPDH counter inconclusive
Cc1cccnc1NC(=S)Nc1ccc(F)cc1F	Shiga toxin inh 77, Giardia FBPA inh-1 20µM, CHX counter 35 | Giardia growth inconclusive | Mammal cell tox inactive | Giardia FBPA inh-2 inactive | Rabbit aldolase inactive | GAPDH counter inactive
CN1CCN(C(=S)c2ccc(N(C)C)cc2)CC1	Giardia FBPA inh-1 16µM | Giardia growth inconclusive | Mammal cell tox inactive | Giardia FBPA inh-2 inactive | Rabbit aldolase inconclusive | GAPDH counter inconclusive
COc1ccc(C(=O)OC2CCN(C)CC2)cc1	none
CCOC(=O)c1c(-c2ccc(Cl)cc2)csc1NC(=O)CNCc1ccco1	Giardia FBPA inh-1 16µM | Giardia growth inactive | Mammal cell tox inactive | Giardia FBPA inh-2 inactive | Rabbit aldolase inactive | GAPDH counter inactive
Cc1ccccc1NNC(=O)C(=O)NNc1ccccc1C	Giardia FBPA inh-1 16µM | Giardia growth inconclusive | Mammal cell tox inactive | Giardia FBPA inh-2 inactive | Rabbit aldolase inactive | GAPDH counter inactive
Cn1c(=O)c2c(nc(NNC(=O)C(F)(F)F)n2C)n(C)c1=O	Giardia FBPA inh-1 18µM (no result: NS1 function inh) | Giardia growth inactive[10.4 µM] | Mammal cell tox inactive | Giardia FBPA inh-2 inactive | Rabbit aldolase inactive | GAPDH counter inactive
COc1ccc(S(=O)(=O)NCC2CCCN(CC(C)(C)C)C2)cc1 (centres undefined)	none
Cn1c(=O)c2c(nc(NN=C3CCCC3)n2C)n(C)c1=O	Giardia FBPA inh-1 16µM | Giardia growth inactive | Mammal cell tox inactive | Giardia FBPA inh-2 inactive | Rabbit aldolase inactive | GAPDH counter inactive
Cc1cc(C(=O)Nc2ccc(S(=O)(=O)N3CCCC3)cc2)cs1	none
CSc1cccc(NC(=S)N2CCC(N(C)C3CCCCC3)CC2)c1	Giardia FBPA inh-1 13µM (no result: NS1 function inh) | Giardia growth inconclusive | Mammal cell tox inactive | Giardia FBPA inh-2 inactive | Rabbit aldolase inactive | GAPDH counter inactive
CCOC1C(=O)NC(=O)N1Cc1ccccc1 (centres undefined)	Giardia FBPA inh-1 28µM | Giardia growth inactive | Mammal cell tox inactive | Giardia FBPA inh-2 inactive | Rabbit aldolase inactive | GAPDH counter inactive
CCc1ccc(OCCn2ccnc2)cc1	Giardia FBPA inh-1 25.1µM | Giardia growth inconclusive | Mammal cell tox inactive | Giardia FBPA inh-2 inactive | Rabbit aldolase inactive | GAPDH counter inactive
CCc1cc(=O)oc2c3c(cc(OCC(=O)N[C@H](C(=O)O)[C@H](C)CC)c12)OC(C)(C)CC3	none
COc1cc(Br)c(CN2CCCN(C)CC2)cc1OC	Giardia FBPA inh-1 13µM | Giardia growth inactive | Mammal cell tox inactive | Giardia FBPA inh-2 inactive | Rabbit aldolase inactive | GAPDH counter inactive
O=C(CCCNS(=O)(=O)c1cccs1)N1CCc2ccccc2C1	none
CN1CCN(C(=S)c2ccc(Br)cc2)CC1	Giardia FBPA inh-1 16µM | Giardia growth inactive[10.4 µM] | Mammal cell tox inactive | Giardia FBPA inh-2 inactive | Rabbit aldolase inconclusive | GAPDH counter inconclusive
CCOc1ccc(OCCN2CCCCC2)cc1	none
Cn1ncc(Br)c1C(=O)N/N=C/c1cccc(OC2CSC2)c1	Shiga toxin inh 26, Giardia FBPA inh-1 inconclusive | Giardia growth inactive | Mammal cell tox inactive | Giardia FBPA inh-2 32µM | Rabbit aldolase 35µM | GAPDH counter 35µM
COc1ccc(OC2C(O)COC2/C=C/C#Cc2ccccc2)cc1 (centres undefined)	none (no result: NS1 function inh, Shiga toxin inh, LmPK inh, CHX counter)
COc1ccc(CNc2ccc(S(N)(=O)=O)cc2)cc1	none
Cc1ccc(NC(=S)c2ccncc2)cc1	Giardia FBPA inh-1 28µM | Giardia growth inactive | Mammal cell tox inactive | Giardia FBPA inh-2 inactive | Rabbit aldolase inactive | GAPDH counter inactive

From PubChem
